# In PubChem BioAssay (Tox21):
# Inconclusive results are not listed. A call without a number means that no potency is given here. Calls of active or inactive are those of the source. Calls come from the whole dose curve; as a rule, active = well fitted inhibition curve with a large enough effect in the repeat runs; inconclusive = weak or mixed curves; inactive = no such curve, though single readings can be large or run the other way.
# Molecular target: Estrogen receptor (Homo sapiens) (UniProt P03372)
# Sequence (P03372 whole entry, looked up): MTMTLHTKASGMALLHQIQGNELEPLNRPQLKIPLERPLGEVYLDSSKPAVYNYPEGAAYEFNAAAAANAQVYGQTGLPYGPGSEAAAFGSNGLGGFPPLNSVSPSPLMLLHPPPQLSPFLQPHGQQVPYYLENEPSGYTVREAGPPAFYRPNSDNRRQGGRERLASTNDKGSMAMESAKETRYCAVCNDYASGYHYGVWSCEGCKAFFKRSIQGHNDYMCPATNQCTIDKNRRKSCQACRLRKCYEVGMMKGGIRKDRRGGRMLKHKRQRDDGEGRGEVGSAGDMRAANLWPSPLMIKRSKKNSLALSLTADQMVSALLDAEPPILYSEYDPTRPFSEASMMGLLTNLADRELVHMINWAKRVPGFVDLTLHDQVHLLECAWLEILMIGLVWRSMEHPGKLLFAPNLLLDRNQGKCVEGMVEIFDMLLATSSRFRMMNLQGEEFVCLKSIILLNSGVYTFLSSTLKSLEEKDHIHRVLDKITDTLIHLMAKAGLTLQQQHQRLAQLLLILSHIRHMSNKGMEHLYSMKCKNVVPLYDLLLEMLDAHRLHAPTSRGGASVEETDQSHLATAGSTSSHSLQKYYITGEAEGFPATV
# Experiment: qHTS assay to identify small molecule antagonists of the estrogen receptor alpha (ER-alpha) signaling pathway using the BG1 cell line in the presence of 0.1 nM 17-beta-estradiol (AID 1259244); note: nearly all actives have a fitted effect of over 50% in size
# Details: VM7Luc4E2 (BG1) ERE-luciferase, antagonist mode, 0.1 nM E2, 22 h; series mostly up to 92.4 µM
# Excerpt: National Center for Advancing Translational Sciences [NCATS]
# NIH Chemical Genomics Center [NCGC]
# U.S. Environmental Protection Agency [EPA]
# National Institutes of Environmental Health Sciences [NIEHS]
# National Toxicology Program [NTP]
# U.S. Food and Drug Administration [FDA]
# Estrogen receptor (ER), a member of the nuclear hormone receptor plays an important role in development, metabolic homeostasis and reproduction. Two subtypes of ER, ER-alpha and ER-beta, have similar expression patterns with some uniqueness in both types. Endocrine disrupting chemicals (EDCs) and their interactions with steroid hormone receptors like ER causes disruption of normal endocrine function. Therefore, it is important to understand the effect of environmental chemicals in ER signaling pathway. For identifying ER antagonists, VM7Luc4E2 cell line was used to screen against Tox21 compound libraries.
# VM7Luc4E2 cell line (provided by Denison MS, University of California) endogenously express full-length ER-alpha and is stably transfected with a plasmid containing four estrogen responsive elements (ERE) upstream of a luciferase reporter gene. The current screening for identification of ER-alpha inhibitors against Tox21 compound libraries used lower concentration (0.1 nM) of 17beta-Estradiol as a stimulator.
# Tox21 Assay Protocol Summary:
# VM7Luc4E2 cells were cultured in phenol red free assay medium containing 10% charcoal stripped FBS for 5 days prior to the assay. The cells were dispensed at 4,000 cells/well in 4 uL of assay medium into white wall/solid-bottom 1536-well plates (Corning Life Sciences, Corning, NY) using a Multidrop Combi (ThermoFisher Scientific, Waltham, MA) dispenser. After the assay plates were incubated at 37C and 5% CO2 for 24 hr, 23 nL of compounds dissolved in DMSO, positive controls or DMSO only was transferred to the assay plates by a Pintool station (Kalypsys, San Diego, CA). The transfer of compounds was followed by the addition of 1 uL of 0.1 nM (final concentration) agonist (17beta-Estradiol)/assay medium using a Flying Reagent Dispenser (FRD, Aurora Discovery, San Diego, CA). The plates were incubated at 37C and 5% CO2 for 22 hr. For luciferase reporter gene assay, 4 uL of ONE-Glo reagent (Promega Corporation, Madison, WI) was added to each well using the FRD and after 30 min incubation at room temperature luminescence intensity was measured using ViewLux plate reader (PerkinElmer, Shelton, CT).
# Potency is the fitted concentration of half-maximal effect.
row,SMILES,Potency
1,CCOC(=O)C1=NN(c2ccccc2)C(=O)C1,inactive
2,CCCCCCCCCC(=O)OCC,inactive
3,C1=Cc2ccccc2C1,inactive
4,Cc1nc2ccccc2n1Cc1ccc(Cl)cc1,2.11 µM (active)
5,CCCCOC(=O)c1ccccc1C(=O)OCC(CC)CCCC (stereo not given),inactive
6,CC[C@H](C)[C@@H](C(=O)O)n1sc2ccccc2c1=O,inactive
7,CCOC(=S)SSC(=S)OCC,inactive
8,CC(C)CC=O,inactive
9,FC(F)(F)C(F)(F)C(F)(F)C(F)(F)C(F)(F)C(F)(F)CCI,inactive
10,Cc1ccc(C(N)=O)cc1N,inactive
11,C1CCC2OC2C1 (stereo not given),inactive
12,CCC(C)N(C)C(=O)c1cc2ccccc2c(-c2ccccc2Cl)n1 (stereo not given),inactive
13,Cn1sccc1=O,inactive
14,O=C(Nc1ccccc1)OCC(CN1CCCCC1)OC(=O)Nc1ccccc1 (stereo not given),inactive
15,CCCCCCCCCCCCCCC1CO1 (stereo not given),inactive
16,CCCCOCCOCCOCCOCCO,inactive
17,Cc1ccccc1N=Nc1ccc(N=Nc2c(O)ccc3ccccc23)c(C)c1,inactive
18,NC1CCN(c2nc3c(cc2F)c(=O)c(C(=O)O)cn3-c2ccc(F)cc2F)C1 (stereo not given),inactive
19,O=C(O)c1cn(C2CC2)c2cc(Cl)c(F)cc2c1=O,inactive
20,C=C(C)C(=O)OCCN(C)C,inactive

row,SMILES,Potency
1,CC(C)c1ccc2c(C(C)C)cc(C(C)C)c(S(=O)(=O)O)c2c1,inactive
2,O=C(NS(=O)(=O)/C=C/c1cccs1)c1ccc(F)cc1Br,inactive
3,CCOc1ccc2[nH]cc(C(=O)NCc3ccccc3)c(=O)c2n1,54.5 µM (active)
4,CCCCCCCCCO,inactive
5,CCN1CCC[C@H]1CNC(=O)c1c(OC)ccc(Br)c1OC,inactive
6,CCCCCCCCCC=O,inactive
7,O=C(Cl)c1c(Cl)cccc1Cl,inactive
8,CC1=CCC(C(C)C)C=C1 (stereo not given),inactive
9,O=C(O)Cn1c(C(=O)Nc2nc(-c3ccccc3Cl)cs2)cc2ccccc21,inactive
10,CC(=O)N(CC(=O)N(C)C)c1ccccc1,inactive
11,CNCC[C@@H](Oc1ccccc1C)c1ccccc1,inactive
12,C=CCCCCCC,inactive
13,Cc1ncsc1CCO,inactive
14,CC(C)(C)C1CCCCC1O (stereo not given),inactive
15,CCC(=O)OC(C)(C)C1CC=C(C)CC1 (stereo not given),inactive
16,CC(C)CCCC(C)CCO (stereo not given),inactive
17,CCCCCCCCCCCCC(=O)O,inactive
18,NCCCOCCOCCOCCCN,inactive
19,CN(c1nccc(=O)[nH]1)C1CCN(c2nc3ccccc3n2Cc2ccc(F)cc2)CC1,inactive
20,NCCCN(CCO)CCO,inactive
